Results reported in PubChem BioAssay (EPA / NIEHS).
Active and inactive are the calls of the source. The calls were made as follows: active = hit-call score of the fitted dose curve at least 0.9, where 1 is the maximum; inactive = score below 0.9.

What follows are molecules tested on Cytochrome P450 (CYP24A1), CYP24A1 (gene 1591) (assay: LTEA_HepaRG_CYP24A1: Life Technologies and Expression Analysis (LTEA) Assay for Cytochrome P450 (CYP24A1) using HepaRG (AID 2283478)). Details: mRNA level, 48 h; actives raise or lower the signal.
How it was run: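 qRT-PCR read-out: CYP24A1 transcript levels normalized to three housekeeping genes, bidirectional curve fits against 0.5% DMSO baseline. Human HepaRG cells treated 48 h with chemicals at eight concentrations from 100 uM in half-log steps.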
`COC(=O)N(C(=O)N1CO[C@@]2(C(=O)OC)Cc3cc(Cl)ccc3C2=N1)c1ccc(OC(F)(F)F)cc1` was tested, and the outcome was “inactive”. In the case of `CC1(C)C(C=C(Cl)Cl)C1C(=O)OC(C#N)c1cccc(Oc2ccccc2)c1` (centres undefined), the outcome is reported as “inactive”. In the case of `Cc1cc(C)nc(Nc2ccccc2)n1`, the outcome is reported as “inactive”. `O=c1n(Cl)c(=O)n(Cl)c(=O)n1Cl` was tested, and the outcome was “inactive”. In the case of `CO/N=C(/C1=NOCCO1)c1ccccc1Oc1ncnc(Oc2ccccc2Cl)c1F`, the outcome is reported as “inactive”. With `COCC(=O)N(c1c(C)cccc1C)C(C)C(=O)OC` (centres undefined) the outcome was “inactive”. In the case of `C=CCOC(=O)C(C)(C)OC(=O)c1cc(-n2c(=O)cc(C(F)(F)F)n(C)c2=O)ccc1Cl`, the outcome is reported as “inactive”. `COC(=O)c1c(C(F)F)nc(C(F)(F)F)c(C2=NCCS2)c1CC(C)C` was tested, and the outcome was “inactive”. In the case of `CN=C=S`, the outcome is reported as “inactive”. In the case of `CC(C)NC(=O)N1CC(=O)N(c2cc(Cl)cc(Cl)c2)C1=O`, the outcome is reported as “inactive”. For `COc1cc(OC)nc(NC(=O)NS(=O)(=O)c2ncccc2OCC(F)(F)F)n1`, the outcome was “inactive”. In the case of `COP(=O)(OC)O/C(C)=C/C(=O)N(C)C`, the outcome is reported as “inactive”. For `CCOc1cc(C(C)(C)C)ccc1C1COC(c2c(F)cccc2F)=N1` (centres undefined), the outcome was “inactive”.

Each molecule was assayed on Cytochrome P450 (CYP1A2), CYP1A2 (gene 1544) (assay: LTEA_HepaRG_CYP1A2: Life Technologies and Expression Analysis (LTEA) Assay for Cytochrome P450 (CYP1A2) using HepaRG (AID 2283479)). Details: mRNA level, 48 h; actives raise or lower the signal.
How it was run: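 HepaRG, 48 h exposure, top 100 uM, half-log 8-pt, 0.5% DMSO vehicle, duplicates. Readout: TaqMan qRT-PCR of CYP1A2 mRNA, housekeeping-normalized (ACTB/GAPDH/POLR2A). Gain/loss fit relative to DMSO baseline.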
With `OC(c1ccc(Cl)cc1)(c1ccc(Cl)cc1)C(Cl)(Cl)Cl` the outcome was “inactive”. For `CS(=O)(=O)c1cc(C(F)(F)F)ccc1C(=O)c1cnoc1C1CC1`, the outcome was “inactive”. In the case of `CCOP(=S)(OCC)Oc1nc(Cl)n(C(C)C)n1`, the AC50 is reported as 11.3 µM (active). For `COP(=S)(OC)SCn1nnc2ccccc2c1=O`, the AC50 was 33.6 µM (active). With `CNC(=O)N(C)c1nnc(C(C)(C)C)s1` the AC50 was 50 µM (active). `Clc1nc(Cl)nc(Nc2ccccc2Cl)n1` was tested, and the AC50 was 20.1 µM (active). With `Nc1c(Cl)c(Cl)nc(C(=O)O)c1Cl` the AC50 was 50 µM (active). In the case of `Nc1c(Cl)c(F)nc(OCC(=O)O)c1Cl`, the outcome is reported as “inactive”. `CC1(C)CCC(=Cc2ccc(Cl)cc2)C1(O)Cn1cncn1` (centres undefined) was tested, and the AC50 was 23.3 µM (active). In the case of `COC(=O)N(C(=O)N1CO[C@@]2(C(=O)OC)Cc3cc(Cl)ccc3C2=N1)c1ccc(OC(F)(F)F)cc1`, the AC50 is reported as 10.4 µM (active). For `CC1(C)C(C=C(Cl)Cl)C1C(=O)OC(C#N)c1cccc(Oc2ccccc2)c1` (centres undefined), the AC50 was 21.9 µM (active). With `Cc1cc(C)nc(Nc2ccccc2)n1` the AC50 was 88.8 µM (active). For `COCC(=O)N(c1c(C)cccc1C)C(C)C(=O)OC` (centres undefined), the outcome was “inactive”. With `COC(=O)c1c(C(F)F)nc(C(F)(F)F)c(C2=NCCS2)c1CC(C)C` the AC50 was 50 µM (active). With `CN=C=S` the outcome was “inactive”.

What follows are molecules tested on cysteine-aspartic acid protease (CASP8), CASP8 (gene 841) (assay: LTEA_HepaRG_CASP8: Life Technologies and Expression Analysis (LTEA) Assay for cysteine-aspartic acid protease (CASP8) using HepaRG (AID 2283480)). Details: mRNA level, 48 h; actives raise or lower the signal.
How it was run: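 qRT-PCR readout of CASP8 mRNA, normalized to three housekeeping genes, after 48 h chemical exposure of HepaRG cells; 8-point half-log series, top 100 uM, 0.5% DMSO vehicle. Bidirectional curve fitting against DMSO baseline.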
For `CNC(=O)Oc1cccc2ccccc12`, the outcome was “inactive”. `CCSC(=O)N1CCCCCC1` was tested, and the outcome was “inactive”. In the case of `COc1ccc(-c2ccccc2)cc1NNC(=O)OC(C)C`, the outcome is reported as “inactive”. `CC(C)=CC1C(C(=O)OCc2coc(Cc3ccccc3)c2)C1(C)C` (centres undefined) was tested, and the outcome was “inactive”. For `OC(c1ccc(Cl)cc1)(c1ccc(Cl)cc1)C(Cl)(Cl)Cl`, the AC50 was 50 µM (active). `COC(=O)NS(=O)(=O)c1ccc(N)cc1` was tested, and the outcome was “inactive”. In the case of `CC(C)Oc1cccc(NC(=O)c2ccccc2C(F)(F)F)c1`, the outcome is reported as “inactive”. With `CS(=O)(=O)c1cc(C(F)(F)F)ccc1C(=O)c1cnoc1C1CC1` the outcome was “inactive”. In the case of `CCOP(=O)(OCC)Oc1nc(Cl)c(Cl)cc1Cl`, the outcome is reported as “inactive”. In the case of `CCOP(=S)(OCC)Oc1nc(Cl)n(C(C)C)n1`, the outcome is reported as “inactive”. `CCOc1nc(F)cc2nc(S(=O)(=O)Nc3c(Cl)cccc3Cl)nn12` was tested, and the outcome was “inactive”. `COP(=S)(OC)SCn1nnc2ccccc2c1=O` was tested, and the outcome was “inactive”. In the case of `CNC(=O)N(C)c1nnc(C(C)(C)C)s1`, the outcome is reported as “inactive”. For `Clc1nc(Cl)nc(Nc2ccccc2Cl)n1`, the outcome was “inactive”. `Nc1c(Cl)c(Cl)nc(C(=O)O)c1Cl` was tested, and the outcome was “inactive”. With `Nc1c(Cl)c(F)nc(OCC(=O)O)c1Cl` the outcome was “inactive”. In the case of `CC1(C)CCC(=Cc2ccc(Cl)cc2)C1(O)Cn1cncn1` (centres undefined), the outcome is reported as “inactive”. In the case of `CSC(=O)c1c(C(F)F)nc(C(F)(F)F)c(C(=O)SC)c1CC(C)C`, the outcome is reported as “inactive”. For `CCCCC(C#N)(Cn1cncn1)c1ccc(Cl)cc1` (centres undefined), the outcome was “inactive”. In the case of `O=C(O)c1c(Cl)ccc2cc(Cl)cnc12`, the outcome is reported as “inactive”. With `O=P(O)(O)CCCl` the outcome was “inactive”. For `Cc1cnc(C2=NC(C)(C(C)C)C(=O)N2)c(C(=O)O)c1` (centres undefined), the outcome was “inactive”. With `CCOC(=O)C(C)OC(=O)c1cc(Oc2ccc(C(F)(F)F)cc2Cl)ccc1[N+](=O)[O-]` (centres undefined) the outcome was “inactive”. With `COC(=O)N(C(=O)N1CO[C@@]2(C(=O)OC)Cc3cc(Cl)ccc3C2=N1)c1ccc(OC(F)(F)F)cc1` the outcome was “inactive”. In the case of `CC1(C)C(C=C(Cl)Cl)C1C(=O)OC(C#N)c1cccc(Oc2ccccc2)c1` (centres undefined), the outcome is reported as “inactive”. In the case of `Cc1cc(C)nc(Nc2ccccc2)n1`, the outcome is reported as “inactive”. In the case of `O=c1n(Cl)c(=O)n(Cl)c(=O)n1Cl`, the outcome is reported as “inactive”. In the case of `CO/N=C(/C1=NOCCO1)c1ccccc1Oc1ncnc(Oc2ccccc2Cl)c1F`, the outcome is reported as “inactive”. In the case of `COCC(=O)N(c1c(C)cccc1C)C(C)C(=O)OC` (centres undefined), the outcome is reported as “inactive”. In the case of `C=CCOC(=O)C(C)(C)OC(=O)c1cc(-n2c(=O)cc(C(F)(F)F)n(C)c2=O)ccc1Cl`, the outcome is reported as “inactive”. For `COC(=O)c1c(C(F)F)nc(C(F)(F)F)c(C2=NCCS2)c1CC(C)C`, the outcome was “inactive”. In the case of `CN=C=S`, the outcome is reported as “inactive”. `CC(C)NC(=O)N1CC(=O)N(c2cc(Cl)cc(Cl)c2)C1=O` was tested, and the outcome was “inactive”. With `COc1cc(OC)nc(NC(=O)NS(=O)(=O)c2ncccc2OCC(F)(F)F)n1` the outcome was “inactive”. In the case of `COP(=O)(OC)O/C(C)=C/C(=O)N(C)C`, the outcome is reported as “inactive”. `CCOc1cc(C(C)(C)C)ccc1C1COC(c2c(F)cccc2F)=N1` (centres undefined) was tested, and the outcome was “inactive”.
